Compound activity (PubChem)
ELG1 genotoxic – qHTS screen for small molecules that induce genotoxicity in human embryonic kidney (HEK293T) cells expressing luciferase-tagged ELG1 | 330,000 compounds, 1.3% hits | Potency, µM (doses to about 46 µM), most hits filed as activators | HEK293T ELG1-luciferase reporter, luminescence, 16 h; further: nearly all actives have a fitted effect of over 60% in size
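HEK293T cells expressing luciferase-tagged ELG1 were treated with compound or DMSO for 16 hr at 37°C. Luciferase activity was then read after 30 min with ONE-Glo at room temperature; rising signal flags genetic stress.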
SMN2 splice enh – qHTS Assay for Enhancers of SMN2 Splice Variant Expression; HEK293 SMN2-luciferase splicing reporter, luminescence, 30-36 h; Potency, µM (doses to about 46.1 µM), hits mostly activators; 210,000 compounds, 2.8% hits; further: nearly all actives have a fitted effect of over 55% in size
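qHTS luciferase splicing reporter: luminescence rises when SMN2 exon 7 is included in transfected HEK293 cells. Compound exposure lasted 30-36 h at 37C, with 4.5 mM final sodium butyrate as control, followed by a ONE-Glo read.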
Rab9 promoter act – qHTS Assay for Rab9 Promoter Activators. Huh7 Rab9 promoter-luciferase reporter, luminescence, 24 h. Potency, µM (series often up to 9.22 µM), hits mostly activators. 320,000 compounds, 2.8% hits. AID 485297, 2010; further: nearly all actives have a fitted effect of over 60% in size
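Huh7 cells stably carrying a Rab9 promoter-luciferase reporter, 1500 cells per well in OP-MEM I with 10% FBS, treated with compound 24 hours at 37C. Luciferase activity read by luminescence after 10 minutes with Amplite reagent.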
NPC1 prom act – qHTS Assay for NPC1 Promoter Activators. Huh7 NPC1 promoter luciferase reporter, 24 h. Potency, µM (doses to about 9.22 µM), usual class: activators. 320,000 compounds, 2.4% hits; further: nearly all actives have a fitted effect of over 60% in size
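Huh7 cells stably carrying NPC1 promoter–luciferase, plated in Opti-MEM with 10% FBS for 2 h, were exposed to compound in DMSO for 24 h at 37 °C; luciferase reagent was added for 10 min and luminescence read.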
ELG1 DNA repair – qHTS screen for small molecules that inhibit ELG1-dependent DNA repair in human embryonic kidney (HEK293T) cells expressing luciferase-tagged ELG1. HEK293T ELG1-luciferase reporter, luminescence, 16 h; DNA damage induced by 5-fluorouridine. 330,000 compounds, 2.3% hits. Potency, µM (series often up to 46.1 µM), most hits filed as inhibitors; further: nearly all actives have a fitted effect of over 55% in size
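Overnight (16 hr) co-exposure of 2,000 cells/well to 5-fluorouridine and compound at 37 °C preceded detection. Luciferase was quantified via ONE-Glo luminescence; loss of signal denotes inhibition.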
FLuc counter – qHTS profiling assay for firefly luciferase inhibitor/activator using purifed enzyme and Km concentrations of substrates (counterscreen for miR-21 project); AID 588342, 2011; Potency, µM (top dose mostly 57.5 µM), hits mostly inhibitors; 360,000 compounds, 6.9% hits; purified FLuc, Km substrates, luminescence inhibition; Luciferin 4-monooxygenase (Photinus pyralis), P08659; further: nearly all actives have a fitted effect of over 55% in size
Target sequence (P08659 whole entry, looked up): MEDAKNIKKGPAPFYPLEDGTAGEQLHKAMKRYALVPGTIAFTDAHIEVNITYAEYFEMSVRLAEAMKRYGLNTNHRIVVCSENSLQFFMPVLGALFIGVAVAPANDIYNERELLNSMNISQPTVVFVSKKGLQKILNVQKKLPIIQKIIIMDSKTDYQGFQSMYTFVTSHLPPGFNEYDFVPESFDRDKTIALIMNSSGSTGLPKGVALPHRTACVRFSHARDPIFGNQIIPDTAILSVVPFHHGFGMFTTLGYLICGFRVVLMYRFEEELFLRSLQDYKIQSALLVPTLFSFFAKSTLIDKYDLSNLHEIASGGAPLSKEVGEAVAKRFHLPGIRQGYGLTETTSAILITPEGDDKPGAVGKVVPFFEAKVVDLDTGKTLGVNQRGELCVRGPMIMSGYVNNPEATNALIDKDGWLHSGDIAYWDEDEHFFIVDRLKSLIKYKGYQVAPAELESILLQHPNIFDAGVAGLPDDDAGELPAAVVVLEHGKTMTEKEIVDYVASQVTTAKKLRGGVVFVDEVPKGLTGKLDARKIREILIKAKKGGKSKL
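Purified P. pyralis luciferase (10nM final) with 10uM D-luciferin and 10uM ATP (Km levels) in 50mM Tris acetate pH 7.5, 10mM Mg acetate, 0.01% Tween-20, 0.05% BSA; qHTS 6-point titration, ~60 µM downward; luminescence read.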
Numbers stand for hits; - = inactive; ? = inconclusive; . = no result shown; [ ] = dose if it differs, or a comment. Sampled rows, rich in hits. Any-hit rate of the full collection: about 9.2%. The call rests on the fitted dose curve; in most records, active means well fitted curve in the direction sought with a large enough effect; inconclusive means small, poorly fitted or top-dose-only effect, or another doubt; inactive means no such curve, though single readings can be large; an effect the other way counts as inactive or inconclusive.

SMILES	ELG1 genotoxic	SMN2 splice enh	Rab9 promoter act	NPC1 prom act	ELG1 DNA repair	FLuc counter
CC(=O)c1cccc(S(=O)(=O)N2CCn3cccc3C2C)c1 (stereo unspecified)	-	.	-	-	-	-
CC1Cc2cc(/C=C3/SC(=S)NC3=O)ccc2O1 (stereo unspecified)	-	.	3.98µM	?	?	2.69µM
O=C(CNCc1ccccc1)NC1C2CC3CC(C2)CC1C3 (stereo unspecified)	-	.	-	-	?	?
CCOc1ccc(OCC)c(NS(=O)(=O)c2cc(-c3cnc(C)o3)ccc2OC)c1	.	.	.	.	.	-
CCOC(=O)N1CCC(NC(=O)Cn2cc3c(n2)CCC(C)C3)CC1 (stereo unspecified)	-	-	-	-	-	-
CCN(CC)CCNC(=O)C1CCN(c2nn3cc(-c4ccc(F)cc4)nc3s2)CC1	.	.	.	.	.	21.3µM
Cn1c(=O)n(C)c2cc(N3CCOCC3)c(NS(=O)(=O)c3ccc(Br)cc3)cc21	.	13µM	.	.	.	-
COc1ccc(/C=C(/NC(=O)c2cccc([N+](=O)[O-])c2)C(=O)O)cc1OC	-	-	-	-	-	-
CSc1ccc(/C=C/c2cc(=O)c3ccccc3[nH]2)cc1	-	-	?	-	?	?
CC1(C(=O)OCc2cc(=O)n3cc(Br)ccc3n2)CC1(Cl)Cl (stereo unspecified)	12µM	?	-	3.2µM	?	13µM
CCS(=O)(=O)c1ccc(O)c(NC(=O)COc2ccc(OC)cc2)c1	-	-	-	-	-	?
Cc1ccc(N2CCN(CCc3nc4cc(NC(=O)c5ccco5)ccc4n3C)CC2)cc1	-	-	-	-	?	-
C#CCNC(=O)/C=C/c1ccc(OC)cc1	?	14.1µM	?	-	?	21.3µM
COc1ccc2c(Cl)c(C(=O)N/N=C3\CCCC(=O)C3)sc2c1	-	?	?	-	?	16.9µM
Cc1cc(C(F)(F)F)n2ncc(-c3cccc(Br)c3)c2n1	-	-	-	-	?	-
COc1ccc(NC(=O)c2ccc(S(=O)(=O)N(C)C)cc2)cc1OC	-	-	-	-	-	-
COc1ccc2cc(CN(CCc3ccccc3)Cc3nnnn3Cc3ccco3)c(=O)[nH]c2c1	-	-	-	-	?	-
COc1cccc(-c2cc(C(F)(F)F)n3nc(N)nc3n2)c1	-	-	-	-	-	-
Cc1cc(N2CCN(C(=O)c3ccco3)CC2)c2ccccc2n1	-	.	-	-	-	-
Cc1ccc2nc3ccc(N4CCN(C)CC4)nn3c(=O)c2c1	?	.	3.55µM	1.58µM	?	6.01µM
C/C(=N\Nc1ccc(F)cc1F)c1cccs1	?	-	-	-	?	19µM
COc1ccc(-c2ccc(OC)cc2)cc1	-	.	-	-	?	?
CCOC(=O)CN(C(=O)COc1nc(-c2ccccc2)cc(C)c1C#N)c1ccccc1C	-	.	-	-	20.6µM	-
O=C(CCc1nnc(-c2ccccc2)o1)NCc1c(F)cccc1F	-	.	-	-	-	-
O=[N+]([O-])c1ccccc1Nc1nc(-c2cccnc2)cs1	?	.	-	?	-	10.7µM
SMILES	ELG1 genotoxic	SMN2 splice enh	Rab9 promoter act	NPC1 prom act	ELG1 DNA repair	FLuc counter
COc1ccccc1C(=O)OCC(=O)N1CCC(Cc2ccccc2)CC1	-	.	-	-	?	17µM
C=CCNC(=S)Nc1sc2c(c1C#N)CCCC2	-	-	-	-	-	21.3µM
CN(CCC#N)c1ccc(/C=C(\C#N)c2ccccn2)cc1	0.65µM	1µM	0.5µM	0.5µM	?	1.5µM
COc1cc(C(CC(=O)Nc2ccc(F)cc2F)N2Cc3ccccc3C2=O)cc(OC)c1OC (stereo unspecified)	.	.	.	.	.	-
Cc1ccc(-c2nnc(N3CCCCCC3)c3ccccc23)cc1	-	.	-	-	-	19µM
Cc1onc(-c2ccccc2Cl)c1C(=O)Nc1nc2c(s1)CCCC2	-	-	?	-	?	13.5µM
CCCCOc1cccc(C(=O)N(Cc2ccc(C)o2)c2ccccn2)c1	.	.	.	.	.	-
Cc1cc(NC(=O)CSc2nc(=O)cc(N)n2-c2ccc(C)c(C)c2)no1	-	.	-	-	-	-
O=C(Nc1nnc(SCC(=O)N2CCOCC2)s1)c1ccccc1	?	14.1µM	?	-	?	2.69µM
COc1cc2c(cc1NC(=O)c1ccco1)CCCC2	-	-	?	-	?	21.3µM
O=C(NCCC1CCCCN1S(=O)(=O)c1ccccc1)C(=O)NCc1ccccn1 (stereo unspecified)	-	.	-	-	-	-
COc1ccc(NC(=O)c2ccccc2NC(=O)c2ccccc2)cc1	-	.	-	-	?	?
Cc1cc(C(=O)Nc2ccncc2)c2ccccc2n1	-	.	-	-	23.1µM	-
Cc1cc(C)cc(C(=O)NC(=S)Nc2ccc(Cc3ccncc3)cc2)c1	-	-	-	-	?	-
Cc1ccc(C(=O)N2CCN(c3ncc(C(F)(F)F)cc3Cl)CC2)s1	?	.	-	-	?	-
CC1c2cccc(O)c2C(O)=C2C(=O)[C@]3(O)C(O)=C(C(N)=O)C(=O)C(N(C)C)C3C(O)C21 (stereo partly specified)	.	-	.	.	.	.
CCOC(=O)c1noc2ncn(CC(=O)Nc3ccc(F)cc3Cl)c(=O)c12	.	.	.	.	.	-
Cc1ccc(SCC(=O)Nc2cccc(NC(=O)c3ccco3)c2)cc1	-	-	-	-	-	19µM
Nn1c(SCc2ccc(F)cc2)nnc1-c1ccccn1	-	.	-	-	?	?
Cc1c(C(=O)OC2CCC(C)CC2)[nH]c2c1C(=O)CCC2 (stereo unspecified)	2.6µM	2.5µM	0.45µM	0.5µM	?	4.3µM
Cc1cc(C)c2nc(N3CCN(C(=O)c4ccco4)CC3)sc2c1	-	.	?	-	?	17µM
O=C(N/N=C/C(Br)=C/c1ccccc1)c1cccnc1	?	.	-	-	-	13µM
N#C/C(=C\c1ccc(Sc2ccccc2)o1)c1nc2ccccc2[nH]1	?	11µM	2.2µM	2.8µM	?	2.7µM
O=C(O)c1ccc(N/N=C/c2ccc(-c3cccc(Cl)c3)o2)cc1	?	.	0.32µM	0.45µM	?	2.7µM
O=C(Cc1nc2ccccc2[nH]1)c1cccc([N+](=O)[O-])c1	-	.	-	?	4.1µM	24µM
Fc1ccc(-c2cn3cc(C(F)(F)F)cc(Cl)c3n2)cc1	?	13µM	4.5µM	?	?	1.7µM
C=CCNC(=S)N/N=C/c1ccc(-c2ccc(OC)cc2)o1	-	-	-	-	?	19µM
Cc1nc([N+](=O)[O-])c(C(=O)OCc2ccccc2C#N)n1C	-	?	-	-	-	-
COc1ccc(Cl)cc1NC(=O)N(C)CCc1c(C)nn(C)c1C	.	.	.	.	.	-
CCCc1ccc(OCC(=O)Nc2cc(S(=O)(=O)CC)ccc2O)cc1	-	.	-	-	-	26.9µM
